# Laboratory results: the supplement of paper PMC3334620
# Whole data set: some 33,000 sequences, median “E-score (-0.5 to 0.5)” near -0.032, cut for the highest 2% near 0.36. Many of the other results were omitted from the sample, so the highest values are more common in it than they were.
# Molecular target: T1, Sko1 (UniProt Q02100)
# T1 sequence: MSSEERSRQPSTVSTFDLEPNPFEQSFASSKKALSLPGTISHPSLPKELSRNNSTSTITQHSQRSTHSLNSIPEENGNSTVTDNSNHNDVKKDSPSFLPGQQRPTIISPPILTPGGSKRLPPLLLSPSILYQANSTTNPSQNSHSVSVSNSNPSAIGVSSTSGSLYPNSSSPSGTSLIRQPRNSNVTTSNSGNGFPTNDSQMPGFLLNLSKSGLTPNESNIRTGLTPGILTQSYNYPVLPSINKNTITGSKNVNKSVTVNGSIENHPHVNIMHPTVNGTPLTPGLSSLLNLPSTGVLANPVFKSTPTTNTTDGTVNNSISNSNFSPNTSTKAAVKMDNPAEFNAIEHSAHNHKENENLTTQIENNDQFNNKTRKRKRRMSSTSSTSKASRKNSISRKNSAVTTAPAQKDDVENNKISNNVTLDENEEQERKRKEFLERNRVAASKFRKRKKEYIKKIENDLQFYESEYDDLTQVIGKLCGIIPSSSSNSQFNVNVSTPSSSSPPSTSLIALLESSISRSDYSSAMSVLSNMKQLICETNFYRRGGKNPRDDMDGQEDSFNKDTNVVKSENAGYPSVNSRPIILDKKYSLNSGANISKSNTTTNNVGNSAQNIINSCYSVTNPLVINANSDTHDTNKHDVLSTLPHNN
# Assay: PBM E-score (8-mer binding enrichment) (E-score (-0.5 to 0.5)); higher = stronger / more preferred TF binding
# Conditions: protein concentration: 200 nM; construct: GST-full length
# Outline: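 Yeast transcription factors carrying a GST tag, as full-length proteins or DNA-binding domains, were produced by PURExpress in vitro transcription/translation. About 100-200 nM protein was applied to universal all-10-mer Agilent arrays, double-stranded by primer extension on fresh or once-stripped slides. Bound protein was detected with fluorescent anti-GST, and scans were normalised with masliner. The Universal PBM Analysis Suite gave each ungapped eight-base word, pooled with its reverse complement, an E-score, a modified Wilcoxon-Mann-Whitney statistic.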
row,Sequence,PBM E-score
1,ATACGTTA,0.436
2,ATTACCTG,0.067
3,AAGATATT,0.0367
4,CTAACTTC,0.0478
5,ATAATATA,0.268
6,ACGTAGCG,0.42
7,ACACGGGG,-0.242
8,CTTGCTTC,0.0228
9,CACGCAAA,0.26
10,GAACGTAC,0.254
11,CTTGCGTA,0.423
12,TCTCGCAA,-0.114
13,AGTAAGAG,-0.117
14,AGGGCAAT,-0.231
15,CTGGTCTC,-0.342
16,GGCCCCTA,-0.188
17,CAAGTACC,-0.0542
18,AAATTCTG,0.052
19,ACCTGTAT,-0.105
20,CACTAGAA,0.023
21,GCCTGATA,-0.0647
22,AACGTCCC,-0.0499

row,Sequence,PBM E-score
1,CATCATGG,0.132
2,ATCACGTG,0.411
3,CCGTATTC,0.0573
4,AATGAGTA,0.178
5,TAGCGCGA,-0.0664
6,CCCCACGA,-0.128
7,CAGTGACA,0.0692
8,GCGACGAC,-0.08
9,TACGTACA,0.477
10,CGTAAACA,0.374
11,CGTGACCA,-0.0216
12,GTACCTGA,0.16
13,GCCCGTAA,0.172
14,CGCTGACC,-0.15
15,GCGTGTTA,0.114
16,CGACGAAG,0.00357
17,TCACTGCA,0.175
18,AACGACGA,0.166
19,ATGTCACG,0.325
20,GGTACGTA,0.454
21,CTTACGCA,0.427
22,AAGTACGT,0.44

row,Sequence,PBM E-score
1,ACGTATAC,0.463
2,CGACGTGC,0.22
3,GGTTTGAC,0.0235
4,ATCACGTA,0.465
5,GTAACGCA,0.217
6,TGACAGAA,0.141
7,ACCGACGC,0.0727
8,ACGTTCGA,0.248
9,CGTATATC,0.319
10,AATCCCGA,0.105
11,ACGGCCCA,-0.317
12,CCTACGCC,-0.0487
13,AGTGACCC,-0.23
14,CTTAAGCA,-0.0027
15,ACTACGTC,0.433
16,ATGACGAC,0.466
17,GGCGCGAA,-0.151
18,ATCCTGTC,-0.0275
19,CGTAGGTC,0.284
20,AACGTCAT,0.493
21,ATTGACGG,0.0348
22,ACATCTCT,0.0591

row,Sequence,PBM E-score
1,AACCCGTG,-0.216
2,CACCAATG,0.00918
3,TCGACGCA,0.0313
4,CATCCCTC,-0.245
5,ACCACGTA,0.441
6,GTCACGTA,0.421
7,CCCGGGTC,-0.204
8,ACGCAATA,0.45
9,AGGTATAT,0.184
10,AACATTCC,0.0401
11,AGCTAATG,0.114
12,CGGTTAAC,0.0142
13,AACCATAT,0.119
14,GCGTAGAA,0.178
15,TCGCGTCA,0.408
16,ATCAGATC,-0.0621
17,GCACGTGC,0.296
18,GGTCTCCA,-0.19
19,AGAAGCTG,-0.0693
20,CCGATGAA,-0.198
